High-throughput results from PubChem BioAssay.
ELG1 repair inh = qHTS screen for small molecules that inhibit ELG1-dependent DNA repair in human embryonic kidney (HEK293T) cells expressing luciferase-tagged ELG1. HEK293T ELG1-luciferase reporter, luminescence, 16 h; DNA damage induced by 5-fluorouridine. 330,000 compounds, 2.3% hits. Potency, µM (titrated, usually from 46.1 µM), hits mostly inhibitors. AID 504467, 2011; further: nearly all actives have a fitted effect of over 55% in size
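Overnight (16 hr) co-exposure of 2,000 cells/well to 5-fluorouridine and compound at 37 °C preceded detection. Luciferase was quantified via ONE-Glo luminescence; loss of signal denotes inhibition.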
HT1080 IDH1KD tx = qHTS for induction of synthetic lethality in tumor cells producing 2HG: qHTS for the HT-1080-IDH1KD cell line; HT-1080 IDH1 knockdown viability, ATP luminescence, 48 h; Potency, µM (series often up to 46.1 µM), actives largely listed as cytotoxic; 360,000 compounds, 2% hits; AID 686971, 2013
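Viability of IDH1-knockdown HT-1080 fibrosarcoma cells was assessed by CellTiter-Glo after 48 h at 37 °C with titrated compound; concentration-effect curves were classified by fit quality and response size.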
HT1080-NT tox = qHTS for induction of synthetic lethality in tumor cells producing 2HG: qHTS for the HT-1080-NT fibrosarcoma cell line; HT-1080-NT fibrosarcoma viability, CellTiter-Glo ATP luminescence, 48 h; Potency, µM (highest dose often 46.1 µM), hits mostly cytotoxic; 360,000 compounds, 1.6% hits; AID 686970, 2013;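 further: NT is the 2HG producing partner of a matched IDH1 knockdown line; nearly all actives have a fitted effect of over 55% in size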
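HT-1080-NT fibrosarcoma cells (2HG-overproducing), 750 cells/well in RPMI with 5% FBS, dosed after 2 h and incubated 48 h at 37C. CellTiter-Glo luminescence normalized to DMSO and no-cell wells; concentration-response curves fitted and classed.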
DT40 TDP1 no CPT = qHTS for Inhibitors of human tyrosyl-DNA phosphodiesterase 1 (TDP1): qHTS in cells in absence of CPT. Potency, µM (doses to about 46.2 µM), usual class: inhibitors. 420,000 compounds, 15% hits. AID 686978, 2013. DT40 Tdp1-/- hTDP1 cells, no CPT, ATP luminescence, 48 h; further: nearly all actives have a fitted effect of over 55% in size
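Growth of hTDP1-complemented DT40 Tdp1-knockout cells is measured by ATP luminescence after at least 48 hr compound exposure at 37 °C, with DMSO substituting for the 20 nM CPT used in the parallel screen.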
IL1B secr inh = qHTS for Inhibitors of Inflammasome Signaling: IL-1-beta AlphaLISA Primary Screen. activity change, % at 57.5 µM. 360,000 compounds, 4.7% hits. THP-1 LPS/ATP IL-1B secretion, AlphaLISA, 16 h; hits give low values; in the data active means activity change below about -50%; inconclusive means mostly about -30% to -49%
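THP-1 cells pretreated 1 hr with compounds (up to 57.5 uM final), then stimulated with LPS (250 ng/mL final) plus ATP (1.25 mM final); secreted IL-1B measured by AlphaLISA after 16 hr, decreased signal indicating inhibition.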
DT40 TDP1 CPT = qHTS for Inhibitors of human tyrosyl-DNA phosphodiesterase 1 (TDP1): qHTS in cells in presence of CPT | chicken DT40 Tdp1-/-;hTDP1 cells + 20 nM CPT, ATP luminescence, 48 h | 420,000 compounds, 12% hits | Potency, µM (doses to about 46.2 µM), usual class: inhibitors; further: nearly all actives have a fitted effect of over 55% in size
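Cell growth measured by CellTiter-Glo luminescence after a minimum 48 h, 37 C compound exposure with 20 nM CPT in Tdp1-knockout DT40 cells stably expressing hTDP1, seeded 400/well; qHTS titration format.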
Numbers stand for hits; i = inactive; ? = inconclusive; nt = no result given; ! = a repeat was not active. Hits are enriched below; roughly 19% of the tested compounds scored in any of these assays. Unless noted, the call rests on the fitted dose curve; in most records, active means well fitted curve in the direction sought with a large enough effect; inconclusive means small, poorly fitted or top-dose-only effect, or another doubt; inactive means no such curve, though single readings can be large; an effect the other way counts as inactive or inconclusive.

SMILES | ELG1 repair inh | HT1080 IDH1KD tx | HT1080-NT tox | DT40 TDP1 no CPT | IL1B secr inh | DT40 TDP1 CPT
COc1ccc(OCC(O)Cn2c(Nc3ccccc3)nc3c2c(=O)n(C)c(=O)n3C)cc1 (stereo not given) | ? | i | i | i | i | i
OCCSc1nnc(Nc2ccccc2)s1 | ? | i | i | i | i | i
CCOc1ccc(NC(=O)c2nc(S(=O)(=O)Cc3ccc(C)cc3)ncc2Cl)cc1 | nt | nt | nt | 0.63µM | nt | 0.79µM
COc1ccc(-c2c(-c3cc(OC)cc(OC)c3)n(C)c3ccc(-c4ccc(S(N)(=O)=O)cc4)cc23)cc1 | ? | i | i | 4.1µM | -54 | 10µM
O=C(NCc1ccco1)/C(=C\C=C\c1ccccc1)NC(=O)c1ccccc1Br | 23µM | i | i | ? | i | i
Oc1ccc(Nc2nc(-c3cccnc3)cs2)cc1 | ? | i | i | 23µM | ? | 21µM
COC(=O)c1c(C)nn(-c2ccc(OC(F)(F)F)cc2)c1-c1snnc1C | ? | i | i | 16.4µM | i | ?
CCN1CCS/C1=C/C=C/C1=[N+](CC)CCS1 | i | nt | nt | 0.15µM | i | 0.18µM
Clc1ccccc1-c1nnc2sc(CCc3ccccc3)nn12 | i | i | i | ? | i | ?
O=C(COC(=O)C1(c2ccccc2F)CCCC1)NCc1ccc2c(c1)OCO2 | ? | i | i | ? | -73 | ?
CCNC(=S)N/N=C/c1ccc(OCC(=O)Nc2ccc(OC)cc2)c(OC)c1 | ? | i | i | ? | i | ?
COc1cccc(C(C)(O)c2nc(-c3ccc(Cl)cc3)cs2)c1 (stereo not given) | nt | ? | ? | ? | i | ?
O=C1C(=O)N(Cc2ccc(Cl)c(Cl)c2)c2ccccc21 | nt | nt | nt | 1.9µM | nt | 2.7µM
O=C(NCCC1=CCCCC1)c1c(O)nc2ccccn2c1=O | ? | i | ? | 15µM | i | 12µM
CCSc1ncc(CO)c(N)n1 | ? | i | i | i | i | i
COc1ccc(OC)c(CN2C(=O)c3ccccc3C2c2nnnn2-c2ccc3c(c2)OCCO3)c1 (stereo not given) | nt | ? | ? | 5.8µM | i | 6.51µM
CCN(CCCNC(=O)c1cc2cc3cc(OC)ccc3nc2s1)c1cccc(C)c1 | nt | nt | nt | ? | nt | i
Cc1cccc(N2CCN(S(=O)(=O)c3ccc(-c4cnc(C5CC5)o4)cc3)CC2)c1C | nt | nt | nt | 13µM | nt | 18µM
CCOC(=O)c1ccccc1NC(=O)CN1CCCN(Cc2cc(C)ccc2C)S1(=O)=O | nt | nt | nt | 21µM | nt | 21µM
CC(C)(C)C(=O)Nc1nnc(SCC(=O)NC2CCCC2)s1 | i | i | i | i | i | i
Cc1ccc(C2=C/C(=C/c3cccs3)C(=O)O2)cc1 | i | i | i | i | i | i
C[C@@H]1CN([C@@H](C)CO)C(=O)c2cc(-c3ccncc3)cnc2O[C@H]1CN(C)C(=O)c1cccc(F)c1 | nt | i | i | ? | i | i
CCOC(=O)c1ccc(NC(=O)CSc2nnc(CNC(=O)c3ccc(OC)cc3)n2CC)cc1 | nt | nt | nt | i | nt | i
CC(=O)Nc1ccc(OC/C=C(\C)Cl)cc1 | ? | i | i | i | i | i
CCN(CC(=O)Nc1ccc(NC(C)=O)cc1)C(=O)/C=C/c1c(C)nn(-c2ccc(F)cc2)c1Cl | 5.8µM | i | i | ? | i | ?
SMILES | ELG1 repair inh | HT1080 IDH1KD tx | HT1080-NT tox | DT40 TDP1 no CPT | IL1B secr inh | DT40 TDP1 CPT
CC(=O)OCCC(C)CCC=C(C)C (stereo not given) | nt | nt | nt | i | nt | i
COc1cc(CN2CCC3(CCC(CNC(=O)c4ccccc4)O3)CC2)cc(OC)c1 (stereo not given) | nt | nt | nt | ? | nt | 10µM
O=C(NCc1ccc(F)cc1)c1cc(C2CCCN(C(=O)c3ccc4ccccc4c3)C2)on1 (stereo not given) | nt | i | i | 16µM | i | 16µM
Clc1ccccc1C1CC(c2ccccc2)Nc2ncnn21 (stereo not given) | i | i | i | ? | i | 15µM
O=[N+]([O-])c1cccc2c(S(=O)(=O)N3CCCCC3)cccc12 | i | i | i | ? | i | i
COc1ccc(S(=O)(=O)c2cn(C)c3cc(N4CCCCCC4)c(F)cc3c2=O)cc1 | nt | nt | nt | 15µM | nt | 18µM
COCCCNC(=O)c1cc2cc(Br)ccc2oc1=O | i | i | ? | i | i | i
Cc1nc(SCC(=O)c2cccc([N+](=O)[O-])c2)n[nH]1 | i | i | i | ? | i | ?
CCOC(=O)c1c(-c2ccc(C)o2)csc1N | i | i | i | i | i | i
COc1cc(C2CC(=O)N(c3ccc(C)cc3)C(=O)C2)cc(OC)c1OC | i | ? | 3.3µM | 1.8µM | i | 1.8µM
COc1ccc(NC(=O)Cc2nnc(SCC(=O)NC3=NCCS3)n2C)cc1 | i | i | i | ? | i | i
